# Measured values taken from PubChem BioAssay.
# “And” between values parts separate entries of the source, which are not always exact repeats. Identical values can stand only once. This is one part of the list. Inconclusive results are not listed. The source made the active and inactive calls.
# What was measured:
# [1] = inhibitors of TNFa-induced NFkB p65 translocation, primary screen, imaging, HUVEC, MLSMR starter and 10KST1 sets (AID 438;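 active = inhibition above 20% together with a positive visual image hit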;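 also: compound added about 3h40 before a 20 min TNFalpha stimulation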;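 as to inhibition: signal is the nuclear over cytoplasmic p65 intensity ratio per well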); settings: HUVEC TNFa-induced p65 nuclear translocation; cell count: measured here: nuclei count (cytotoxicity indicator), at 2.08 µM; inhibition: at 2 µM, stronger effect = higher value, 0% TNFa-plus-vehicle, 100% no-TNFa wells
# [2] = reduction of polyQ htt aggregates in cells – imaging, exon1htt(103Q)mCFP cells, high-content imaging, primary screen (AID 483;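 active = visual image review flags a hit and inhibition of aggregation exceeds 20%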;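 also: compound exposure lasted 3 days before fixation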;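 as to nuclei count: percent of the per-plate median nuclei count of sample wells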); settings: exon1htt(103Q)mCFP cell line, aggregate imaging, at 2 µM; inhibition of aggregation: stronger effect = higher value; nuclei count: measured here: cell count, toxicity
# [3] = endothelial E-selectin expression blockers – imaging, HUVEC, immunofluorescence, MLSMR starter and 10KST1 sets, primary screen (AID 487;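 active = visually confirmed hit in the image check and inhibition above 20%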;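 as to inhibition: signal is fraction of cell area covered by stained E-selectin grains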;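 as to nuclei count: 100% = median nuclei count of all wells on the same plate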); settings: HUVEC TNFalpha-induced E-selectin immunofluorescence imaging, at 2 µM; inhibition: stronger effect = higher value; nuclei count: measured here: cell number, toxicity
# [4] = Primary imaging screen for DUSP6 inhibitors that restore phospho-Erk in transfected HeLa cells, chemical complementation (AID 609;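 active = compounds giving at least 50% inhibition in the cell-based MKP-3 phosphatase rescue imaging test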;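 as to inhibition: phospho-Erk level distribution per well compared with pooled transfected vehicle control wells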); settings: HeLa MKP-3 transfected, phospho-Erk imaging KS statistic, at 10 µM, cells stimulated with TPA for 15 min
# [5] = target: Dual specificity protein phosphatase 6 (Homo sapiens) (UniProt Q16828); assay: as above; settings: HeLa MKP-3 transfected, phospho-Erk imaging KS statistic; at 10 µM; stronger effect = higher value; cells stimulated with TPA for 15 min
# Chain of Dual specificity protein phosphatase 6 (Homo sapiens) (Q16828 whole entry, looked up): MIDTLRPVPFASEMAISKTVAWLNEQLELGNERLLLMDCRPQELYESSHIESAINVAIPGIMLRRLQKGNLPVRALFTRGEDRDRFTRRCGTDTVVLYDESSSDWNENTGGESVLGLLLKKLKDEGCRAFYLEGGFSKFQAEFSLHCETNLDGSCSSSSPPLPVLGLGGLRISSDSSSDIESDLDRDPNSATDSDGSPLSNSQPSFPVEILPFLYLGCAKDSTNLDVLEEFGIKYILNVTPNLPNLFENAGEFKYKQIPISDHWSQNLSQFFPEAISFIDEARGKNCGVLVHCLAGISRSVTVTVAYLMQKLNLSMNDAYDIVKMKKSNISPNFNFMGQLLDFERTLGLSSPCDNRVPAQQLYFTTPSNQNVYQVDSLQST
# [6] = target: Voltage-gated potassium channel subunit beta-2 (Rattus norvegicus) (UniProt P62483); assay: inhibitors of rat Kvbeta2 reductase activity – biochemical, NADPH fluorescence, primary screen (AID 622;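 active = fluorescence slope higher than the sample average by over 3 SD, cut at about -0.22 in these data, passing the limit was not always enough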;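 also: slope of raw intensity against log time taken from 70 to 1610 s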); settings: recombinant KvBeta, 4-cyanobenzaldehyde reduction, at 10 µM, stronger effect = higher value
# Chain of Voltage-gated potassium channel subunit beta-2 (Rattus norvegicus) (P62483 whole entry, looked up): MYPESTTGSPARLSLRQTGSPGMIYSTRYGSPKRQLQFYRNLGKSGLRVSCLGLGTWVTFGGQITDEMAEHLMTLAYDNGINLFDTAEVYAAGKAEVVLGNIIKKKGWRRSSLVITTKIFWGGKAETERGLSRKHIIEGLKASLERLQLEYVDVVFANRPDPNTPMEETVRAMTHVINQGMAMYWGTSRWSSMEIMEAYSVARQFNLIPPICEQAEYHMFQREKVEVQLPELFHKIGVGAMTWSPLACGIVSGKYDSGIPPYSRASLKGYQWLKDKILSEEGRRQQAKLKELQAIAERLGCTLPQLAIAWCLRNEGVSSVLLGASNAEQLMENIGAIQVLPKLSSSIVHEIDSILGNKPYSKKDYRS
# [7] = target: Voltage-gated potassium channel subunit beta-2 (Rattus norvegicus) (UniProt P62483); assay: enhancers of rat Kvbeta2 NADPH turnover – biochemical, NADPH fluorescence, primary screen (AID 623;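 active = NADPH fluorescence slope more negative than the mean of all samples by about 3 SD, 99.7% confidence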;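 also: fluorescence intensity change per second fitted from 20 to 320 s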); settings: Recombinant KvBeta, NADPH fluorescence decrease slope, 10 min; at 10 µM; stronger effect = lower value
# [8] = target: Alpha-2C adrenergic receptor (Homo sapiens) (UniProt P18825); assay: compounds altering alpha2C-coupled GIRK flux – cell-based, HEK293 alpha2C/GIRK1/2, thallium flux, primary screen (AID 624;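 active = fluorescence slope after compound addition differing from the mean of all screened samples at 99.7% confidence, in either direction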;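 also: slope of fluorescence ratio to pre-addition baseline per second over 15 to 24 s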); settings: thallium flux BTC fluorescence, at 10 µM, actives lie on both sides
# Chain of Alpha-2C adrenergic receptor (Homo sapiens) (P18825 whole entry, looked up): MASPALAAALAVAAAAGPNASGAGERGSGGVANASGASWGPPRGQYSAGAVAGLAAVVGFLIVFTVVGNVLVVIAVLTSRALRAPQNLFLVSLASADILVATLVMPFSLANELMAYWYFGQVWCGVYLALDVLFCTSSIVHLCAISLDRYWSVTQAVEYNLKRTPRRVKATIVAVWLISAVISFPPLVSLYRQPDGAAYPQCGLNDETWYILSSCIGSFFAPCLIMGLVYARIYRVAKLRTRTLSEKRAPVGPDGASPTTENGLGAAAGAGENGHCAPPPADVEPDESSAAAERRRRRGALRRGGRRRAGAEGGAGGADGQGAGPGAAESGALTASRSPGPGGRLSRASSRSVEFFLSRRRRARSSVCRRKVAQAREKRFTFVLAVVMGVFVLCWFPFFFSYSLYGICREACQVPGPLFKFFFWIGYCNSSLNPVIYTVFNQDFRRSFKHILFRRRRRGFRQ
# [9] = loss of swimming-algae plug formation – whole organism, Chlamydomonas reinhardtii, WT vs cilia-less mutant, absorbance, 96-well, primary screen (AID 463189;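 active = inhibition at or above 50% relative to wild type and mutant plate controls; inactive = inhibition below 50%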;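 also: 0% = wild type cc124 cells in DMSO and 100% = ciliumless bld1 mutant cells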); settings: Chlamydomonas reinhardtii gravitaxis, OD600 absorbance, 2 days; at 10 µM; stronger effect = higher value
# [10] = blockers of RIG-like receptor reporter activation – cell-based, Sendai virus stimulus, luciferase, 10K MLSCN set, TLR/RLR signaling modifier project, primary screen (AID 602276;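 active = inhibition at or above 50% at 10 µM; inactive = inhibition below 50%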;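 also: firefly luciferase from ISG56 promoter only with Renilla not read in this screen; 0% = Sendai virus plus DMSO and 100% = medium plus DMSO without virus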); settings: HEK293 RL24 IRF3 luciferase reporter, at 10 µM, stronger effect = higher value
# [11] = TLR3 IRF3 reporter activation blockers – cell-based, poly I:C stimulus, luciferase, 10K MLSCN set, primary screen (AID 602277;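 active = inhibition of the reporter signal at or above 50%; inactive = inhibition below 50%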); settings: HEK293-TLR3 RL24 IRF3 luciferase reporter, at 10 µM, stronger effect = higher value
# [12] = PubChem AID 1714; settings: HEK293-KCC2 + bumetanide/ouabain, thallium flux FluoZin2; at 10 µM; stronger effect = higher value;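 also: raw slope of fluorescence over initial fluorescence between 10 and 20 s after thallium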
# [13] = compound effects on native HEK Tl+ uptake – HEK cells, counterscreen 1, counter-screen for KCC2 modulator project, confirmation (AID 1716); settings: HEK293 parental cells, thallium flux FluoZin2, ouabain; at 10 µM; baseline-ratio fluorescence slope, 10–20 s after thallium
# [14] = target: Solute carrier family 12 member 5 (Homo sapiens) (UniProt Q9H2X9); assay: modulation of KCC2 thallium flux in HEK cells – cell-based, ouabain, retest, confirmation (AID 1717;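 active = thallium flux slope beyond 3 SD from same-plate DMSO control mean in most replicates, usually higher, sometimes lower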;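 also: slope of initial-normalized fluorescence between seconds 10 and 20 after thallium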); settings: HEK293-KCC2, thallium flux FluoZin2 fluorescence, at 10 µM, bidirectional: low = inhibitor, high = activator
# Chain of Solute carrier family 12 member 5 (Homo sapiens) (Q9H2X9 whole entry, looked up): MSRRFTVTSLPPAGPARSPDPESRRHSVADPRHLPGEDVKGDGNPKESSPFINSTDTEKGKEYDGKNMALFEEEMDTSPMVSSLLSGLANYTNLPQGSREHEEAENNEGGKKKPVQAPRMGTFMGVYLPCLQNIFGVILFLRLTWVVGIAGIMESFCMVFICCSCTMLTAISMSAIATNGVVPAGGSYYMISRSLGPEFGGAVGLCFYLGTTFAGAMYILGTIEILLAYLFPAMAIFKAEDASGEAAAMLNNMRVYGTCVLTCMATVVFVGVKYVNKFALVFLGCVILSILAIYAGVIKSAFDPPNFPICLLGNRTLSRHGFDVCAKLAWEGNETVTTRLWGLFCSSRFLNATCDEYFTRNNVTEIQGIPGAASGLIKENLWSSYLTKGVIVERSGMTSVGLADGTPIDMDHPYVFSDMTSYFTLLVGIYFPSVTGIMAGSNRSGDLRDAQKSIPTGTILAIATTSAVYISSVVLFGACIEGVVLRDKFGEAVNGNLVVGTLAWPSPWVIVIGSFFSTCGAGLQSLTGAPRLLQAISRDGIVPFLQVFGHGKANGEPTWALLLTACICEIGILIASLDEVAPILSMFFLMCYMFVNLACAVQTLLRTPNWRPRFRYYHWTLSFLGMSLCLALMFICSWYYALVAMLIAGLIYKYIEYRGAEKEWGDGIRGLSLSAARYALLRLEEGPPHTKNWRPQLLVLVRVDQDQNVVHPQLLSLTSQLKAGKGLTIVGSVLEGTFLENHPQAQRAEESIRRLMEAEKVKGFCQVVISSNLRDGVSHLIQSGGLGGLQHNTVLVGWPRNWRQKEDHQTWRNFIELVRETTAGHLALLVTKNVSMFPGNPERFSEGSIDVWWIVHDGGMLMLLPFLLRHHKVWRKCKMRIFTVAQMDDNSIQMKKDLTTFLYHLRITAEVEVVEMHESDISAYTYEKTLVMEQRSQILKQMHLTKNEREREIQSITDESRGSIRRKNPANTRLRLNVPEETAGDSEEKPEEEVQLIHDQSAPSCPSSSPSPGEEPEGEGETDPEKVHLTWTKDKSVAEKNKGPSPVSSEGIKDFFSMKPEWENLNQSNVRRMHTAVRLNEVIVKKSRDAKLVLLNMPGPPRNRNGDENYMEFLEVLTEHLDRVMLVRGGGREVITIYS
# [15] = target: Solute carrier family 12 member 5 (Homo sapiens) (UniProt Q9H2X9); assay: retest of KCC2 transport modulators without sodium – cell-based, HEK293 KCC2, thallium flux, secondary assay, confirmation (AID 1713;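 active = thallium flux slope above the same plate's solvent-only control mean plus 3 SD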); settings: FluoZin2 fluorescence, at 10 µM, stronger effect = higher value
# [16] = native HEK Tl+ uptake effects, second counter-screen – HEK cells, counterscreen 2, counter-screen for KCC2 modulator project, confirmation (AID 1718;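 active = thallium flux slope above the same plate's solvent-control mean plus 3 SD in both duplicate wells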;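 also: run without ouabain in cells lacking the KCC2 cotransporter; slope of fluorescence scaled to its starting value between 10 and 20 s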); settings: HEK293 parental, thallium flux FluoZin-2 fluorescence slope; at 10 µM
# [17] = target: Solute carrier family 12 member 5 (Homo sapiens) (UniProt Q9H2X9); assay: retest of KCC2 transport modulation, ouabain-free – cell-based, HEK293 KCC2, thallium flux, FluoZin2, secondary assay 2, confirmation (AID 1715;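 active = thallium flux slope more than 3 SD above or below the plate's solvent-only control mean, mostly below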;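 also: raw slope with 0.1% DMSO as baseline and bumetanide as block control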); settings: HEK293-KCC2, thallium flux FluoZin2 fluorescence; at 10 µM; actives lie on both sides; F/F0 rise rate, 10–20 s post-thallium
# [18] = inhibitors of larval lipid processing in zebrafish, primary screen, whole organism, PED6 fluorescence, gall bladder and intestine (AID 686;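 active = a full or partial loss of lipid-probe fluorescence in the fish gall bladder, intestine or both, judged by eye; inactive = no fluorescence loss, or compound toxic to the fish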;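 also: larvae 5 to 7 days old with five fish per well; signal comes from phospholipase A2 cleavage of quenched PED6 carried via bile; overnight exposure to compound and PED6 before scoring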); settings: Zebrafish larvae PED6 lipid processing, fluorescence scoring; screened at 20 µM (by protocol)
# [19] = measured here: cell density z-score
# [20] = measured here: nuclear c-Myc green intensity z-score
# [21] = measured here: nuclear pErk red intensity z-score, stronger effect = higher value
smiles,measurement,setting,value
CCN(CC)CCN1C(=O)C(O)=C(C(=O)c2ccco2)C1c1ccccn1 (configuration not stated),cell count,[1],439
same,inhibition,[1],-6.3% (inactive)
same,inhibition of aggregation,[2],16.5% (inactive)
same,nuclei count,[2],89.2%
same,inhibition,[3],-87.6% (inactive)
same,nuclei count,[3],123%
same,z-score,[4]; [19],0.101
same,z-score,[4]; [20],-1.41
same,z-score,[4]; [21],0.388
same,inhibition,[5],3.5% (inactive)
same,fluorescence slope,[6],-0.431 (inactive)
same,NADPH fluorescence slope,[7],-0.000163 (inactive)
same,slope,[8],0.005 (inactive)
same,inhibition,[9],14.9% (inactive)
same,inhibition,[10],15.6% (inactive)
same,inhibition,[11],18.9% (inactive)
Cc1ccccc1-c1nc(CS(=O)(=O)CC(=O)N2CCc3ccccc3C2)c(C)o1,normalized thallium flux,[12],0.00657 (inactive)
same,thallium flux rate (normalised fluorescence),[13],0.00685 (inactive)
same,"raw Tl+ flux slope (below DMSO = inhibition, above = activation)",[14],0.0154 (active)
Cc1ccc(-c2noc(CN3CCN(Cc4ccccc4)CC3)n2)cc1,normalised thallium flux (F/F0 slope),[15],0.0176 (inactive)
same,thallium flux rate (normalised fluorescence),[13],0.00768 (inactive)
same,"raw Tl+ flux slope (below DMSO = inhibition, above = activation)",[14],0.0139 (inactive)
same,thallium flux slope,[16],0.0101 (inactive)
Cc1ccc(C(=O)NC(=S)Nc2ccccc2C)cc1,normalized thallium flux,[12],0.0441 (active)
same,normalized thallium flux,[17],0.0421 (active)
same,thallium flux rate (normalised fluorescence),[13],0.0432 (active)
same,"raw Tl+ flux slope (below DMSO = inhibition, above = activation)",[14],0.0453 (active)
same,thallium flux slope,[16],0.0284 (active)
C1CNCCNCCNCCN1,cell count,[1],566
same,inhibition,[1],-6.4% (inactive)
same,inhibition of aggregation,[2],12.4% (inactive)
same,nuclei count,[2],109%
same,inhibition,[3],-31.7% (inactive)
same,nuclei count,[3],105%
same,z-score,[4]; [19],-1.12
same,z-score,[4]; [20],-0.574
same,z-score,[4]; [21],0.0503
same,inhibition,[5],10.2% (inactive)
same,fluorescence slope,[6],-0.481 (inactive)
same,NADPH fluorescence slope,[7],-4.4e-05 (inactive)
same,slope,[8],0.00519 (inactive)
same,inhibition,[9],1.09% (inactive)
same,inhibition,[10],13.2% (inactive)
same,inhibition,[11],41.9% (inactive)
O=C(O)CS/C(=C\c1ccc(F)cc1)c1nc2ccccc2s1,normalised thallium flux (F/F0 slope),[15],0.0153 (inactive)
same,thallium flux rate (normalised fluorescence),[13],0.00592 (active)
same,"raw Tl+ flux slope (below DMSO = inhibition, above = activation)",[14],0.011 (active)
N#Cc1c(-c2ccc(Cl)cc2)c2c([nH]c1=S)CCCC2,normalized thallium flux,[12],0.0281 (active)
same,normalized thallium flux,[17],0.0403 (active)
same,thallium flux rate (normalised fluorescence),[13],0.0184 (active)
same,"raw Tl+ flux slope (below DMSO = inhibition, above = activation)",[14],0.0302 (active)
same,thallium flux slope,[16],0.0192 (active)
CCN(CC)C(=O)c1ccc(O)c(OC)c1,cell count,[1],502
same,inhibition,[1],-11.1% (inactive)
same,inhibition of aggregation,[2],8.7% (inactive)
same,nuclei count,[2],92.4%
same,inhibition,[3],-54.9% (inactive)
same,nuclei count,[3],125%
same,z-score,[4]; [19],0.597
same,z-score,[4]; [20],0.258
same,z-score,[4]; [21],-0.513
same,inhibition,[5],8% (inactive)
same,fluorescence slope,[6],-0.5 (inactive)
same,NADPH fluorescence slope,[7],-7.4e-05 (inactive)
same,slope,[8],0.00537 (inactive)
same,inhibition,[9],4.81% (inactive) and 9.44% (inactive)
same,inhibition,[10],-6.3% (inactive)
same,inhibition,[11],27.6% (inactive)
C/C(=C\C(=O)c1ccc(Br)cc1)N1CCCCC1,normalized thallium flux,[12],0.0396 (active)
same,normalized thallium flux,[17],0.0283 (inactive)
same,thallium flux rate (normalised fluorescence),[13],0.0152 (active)
same,thallium flux slope,[16],0.0111 (active)
CCCC(=O)N1c2ccccc2NC2=C(C(=O)CCC2)C1c1ccc(F)cc1 (configuration not stated),cell count,[1],593
same,inhibition,[1],-9.6% (inactive)
same,inhibition of aggregation,[2],3.9% (inactive)
same,nuclei count,[2],124%
same,inhibition,[3],-94.4% (inactive)
same,nuclei count,[3],123%
same,fluorescence slope,[6],-0.574 (inactive)
same,NADPH fluorescence slope,[7],-1.5e-05 (inactive)
same,slope,[8],0.0063 (inactive)
same,normalised thallium flux (F/F0 slope),[15],0.0086 (inactive)
same,normalized thallium flux,[17],0.0312 (inactive)
same,thallium flux rate (normalised fluorescence),[13],0.0072 (inactive)
same,"raw Tl+ flux slope (below DMSO = inhibition, above = activation)",[14],0.0212 (inactive)
same,inhibition,[10],8.4% (inactive)
same,inhibition,[11],23.4% (inactive)
NC(N)=NC(=O)c1nc(Cl)c(N)nc1N,cell count,[1],517
same,inhibition,[1],-4.2% (inactive)
same,inhibition of aggregation,[2],-1.5% (inactive)
same,nuclei count,[2],103%
same,inhibition,[3],-76.7% (inactive)
same,nuclei count,[3],114%
same,z-score,[4]; [19],2.22
same,z-score,[4]; [20],-1.45
same,z-score,[4]; [21],-1.51
same,inhibition,[5],30.1% (inactive)
same,fluorescence slope,[6],-0.443 (inactive)
same,NADPH fluorescence slope,[7],-7.2e-05 (inactive)
same,slope,[8],0.00564 (inactive)
same,inhibition,[9],4.19% (inactive) and 21.2% (inactive)
same,inhibition,[10],15.9% (inactive)
same,inhibition,[11],42% (inactive)
O=C(Nc1ccccc1F)C1C2C=CC3(O2)C1C(=O)N(c1cccnc1)C3C(=O)NC1CCCCC1 (configuration not stated),normalized thallium flux,[12],0.00547 (active)
same,normalized thallium flux,[17],0.0222 (active)
same,"raw Tl+ flux slope (below DMSO = inhibition, above = activation)",[14],0.0131 (active)
same,thallium flux slope,[16],0.0108 (inactive)
CC(C)(C)c1ccc(C(=O)NCC(=O)OCN2C(=O)c3ccccc3C2=O)cc1,normalized thallium flux,[12],0.00471 (inactive)
same,normalized thallium flux,[17],0.031 (inactive)
same,thallium flux rate (normalised fluorescence),[13],0.00756 (inactive)
same,"raw Tl+ flux slope (below DMSO = inhibition, above = activation)",[14],0.0171 (inactive)
same,thallium flux slope,[16],0.0105 (inactive)
CCn1c(SCC(=O)c2ccc3ccccc3c2)nnc1-c1cccs1,normalised thallium flux (F/F0 slope),[15],0.00706 (inactive)
same,normalized thallium flux,[17],0.0307 (inactive)
same,thallium flux rate (normalised fluorescence),[13],0.00707 (inactive)
same,"raw Tl+ flux slope (below DMSO = inhibition, above = activation)",[14],0.0159 (active)
same,thallium flux slope,[16],0.0101 (inactive)
C=CCn1c(=S)[nH]c2nc3c(cc2c1=O)COC(C)(C)C3,cell count,[1],590
same,inhibition,[1],-2.3% (inactive)
same,inhibition of aggregation,[2],0.9% (inactive)
same,nuclei count,[2],109%
same,inhibition,[3],-9.4% (inactive)
same,nuclei count,[3],134%
same,z-score,[4]; [19],1.01
same,z-score,[4]; [20],0.551
same,z-score,[4]; [21],-1.17
same,inhibition,[5],3.66% (inactive)
same,fluorescence slope,[6],-0.495 (inactive)
same,NADPH fluorescence slope,[7],-0.00014 (inactive)
same,slope,[8],0.00772 (inactive)
same,outcome,[18],inactive
same,normalized thallium flux,[12],0.0176 (active)
same,normalized thallium flux,[17],0.0337 (inactive)
same,thallium flux slope,[16],0.0123 (inactive)
same,inhibition,[9],-8.98% (inactive)
same,inhibition,[10],14.5% (inactive)
same,inhibition,[11],-0.984% (inactive)
